Results filed as inconclusive are left out. Calls of active or inactive are those of the source. Calls come from the whole dose curve; as a rule, active = well fitted inhibition curve with a large enough effect; inconclusive = small, poorly fitted or top-dose-only effect; inactive = flat fitted curve, though single readings scatter.
assay: High Content Imaging Cell-Based qHTS for Inhibitors of the mTORC1 Signaling Pathway in MEF (Tsc2-/-, p53-/-) Cells (AID 2666); conditions: series mostly up to 38.3 µM;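 note: percent of cells scored positive for phospho-rpS6 Ser235/236 immunostaining by imaging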
From the text: NIH Molecular Libraries Probe Production Centers Network [MLPCN]
NIH Chemical Genomics Center [NCGC]
Assay Submitter (PI): Blenis, John; Hoffman, Greg; Harvard University
NCGC Assay Overview: Thee mammalian target of rapamycin (mTOR) is an intracellular serine/threonine kinase Aberrant regulation of mTOR signaling plays a causative role in a number of human diseases, including cancer, benign tumors such as lymphangioleiomyomatosis (LAM) and Tuberous Sclerosis Complex (TSC), and metabolic diseases such as diabetes and obesity. This project aims to identify inhibitors of ribosomal protein S6 (rpS6) phosphorylation. The phosphorylation of rpS6 is a key event downstream of mTOR activation. The assay uses a phospho-specific antibody of phospho-rpS6 to detect inhibitors of mTOR activation. Mutations in the Tsc1 and Tsc2 genes are the underlying genetic lesions responsible for TSC, causing constitutive activation of the mTORC1 pathway and leading to profound effects on cell metabolism. Aberrant metabolism in cancer has recently received significant attention as a target to develop therapeutic agents in the treatment of cancer1. As Tsc2-/- cells have lost the ability to respond to energy and growth factor deprivation, these cells are unable to properly down regulate cellular biosynthetic processes in response to metabolic stress, and are thus extremely sensitive to glucose deprivation-induced death.2 A central goal of this project is to explore the unique cell survival and metabolic properties of cells with Tsc1 or Tsc2 by screening for compounds that selectively target the Tsc2-/- MEFs by screening both Tsc2-/- and WT MEF cell lines. We hope to better understand these aspects of TSC physiology in order to exploit them for therapeutic benefit.
NCGC IN Cell Assay Protocol:
For quantitative high throughput analysis of mTORC1 signaling, we developed a cell-based assay for immuno-fluorescence based detection of rpS6 phosphorylation on the Acumen Explorer that will be used a platform for the primary small molecule screen. Mouse embryonic fibroblasts (MEFs) are cultured in 1536-well plates using DMEM + 10% FBS. Twenty-four hrs after plating, test compounds (solubilized in DMSO) are delivered and incubated with the cells for 24 hrs at 37 degree Celsius. Following the incubation, media with compound is aspirated and the cells are fixed in 4% paraformaldehyde (PFA) containing PBS + 0.2% TX-100. Next, PFA is aspirated, cells are washed two times with PBS plus 0.2% TX-100 and the cells are blocked for 1 hr at room temperature (blocking buffer: LiCOR Blocking Buffer plus 0.2% TX-100). This is followed by aspiration and staining with Alexa-488 conjugated-phospho-rpS6 Ser235/236 antibody for 2 hours at room temperature (Cell Signaling Technology # 4803, 1:50 dilution in blocking buffer). Cells are washed two times with PBS plus 0.2% TX-100, and stained with 10 uM propidium iodide (PI) for 20-25 minutes for cell number measurement (1:500 dilution of Hoescht staining is also added for IN Cell imaging). Active wells which are selected (based on Acumen results) are imaged on the IN Cell 1000 (GE Healthcare) using the D360/40X and HQ480/40X excitation filters for the Hoechst and Alexa-488 cytoplasmic stains, respectively. The fluorescence emission filters used were HQ460/40M and HQ535/50M for the Hoechst and Alexa-488 cytoplasmic stains, respectively. The normalized phospho-S6 staining is calculated as the ratio of […] for the single concentration rapamycin control ([…] nM) and DMSO columns. […] Inhibition of the pathway is defined based on the normalized phospho-S6 intensity in rapamycin treated cells. Each treatment is reported as the % positive cells in the well, where thresholds are defined by selecting wells with the highest and lowest signal and differentiating between the % non-active and % active populations. […]

| Structure (SMILES) | outcome |
| --- | --- |
| OCC1O[C@H]([S-])[C@H](O)[C@@H](O)[C@@H]1O.[Au+] (stereo not given in full) | inactive |
| O=C1/C(=C/c2ccsc2)CC/C1=C\c1cccs1 | inactive |
| CCN(CC)c1ncnc2c1ncn2[C@@H]1O[C@H](COP(=O)(O)OP(=O)(O)C(Br)(Br)P(=O)(O)O)[C@@H](O)[C@H]1O | inactive |
| NCC1OC(O[C@H]2[C@H](O)[C@@H](OC3C(O)C(N)CC(N)C3OC3OC(CO)C(O)C(O)C3N)O[C@@H]2CO)C(N)C(O)C1O (stereo not given in full) | inactive |
| Fc1cccc(/C=N/N=C/c2cccc(F)c2)c1 | inactive |
| CN1[C@@H](CC(=O)c2ccccc2)CCC[C@H]1C[C@H](O)c1ccccc1 | inactive |
| O=C(O)CC1CCCc2ccccc2C1O (stereo not given) | inactive |
| C=CC(=O)c1ccc(CCCCCC)cc1 | inactive |
| CO/S(=N\S(=O)(=O)c1ccc(Cl)cc1)c1ccc([N+](=O)[O-])cc1 (stereo not given) | inactive |
| Nc1ncnc2c1ncn2[C@@H]1O[C@H](COP(=O)(O)CP(=O)(O)OP(=O)(O)O)[C@@H](O)[C@H]1O | inactive |
| OCC1O[C@H](O)C(Cl)C(O)C1O (stereo not given in full) | inactive |
| C=CC(N)CCC(=O)O (stereo not given) | inactive |
| O=C(O)CCCC[C@@H]1CCSS1 | inactive |
| CCCCC/C=C\CC(O)/C=C/c1cccc(CC(O)CCCCO)n1 (stereo not given) | inactive |
| CN(C)CCC(c1ccc(Cl)cc1)c1ccccn1 (stereo not given) | inactive |
| COc1cccc(OC)c1OCCNCC1COc2ccccc2O1 (stereo not given) | inactive |
| CC1CN(S(=O)(=O)c2cccc3cnccc23)CCN1 (stereo not given) | inactive |
| NCCCS(=O)(=O)O | inactive |
| CCCCCCCCCCCCCCCCCC(=O)OC(CC(=O)O)C[N+](C)(C)C (stereo not given) | inactive |
| CC(C)Cc1ccc([C@H](C)C(=O)O)cc1 | inactive |

| Structure (SMILES) | outcome |
| --- | --- |
| OC[C@H]1O[C@@H](n2cnc3c(NC4CCCC4)ncnc32)[C@H](O)[C@@H]1O | inactive |
| C[N+]1(C)CCC(OC(=O)C(c2ccccc2)c2ccccc2)CC1 | inactive |
| COc1ccc(NC(=O)/C=C/c2ccc(Cl)cc2)cc1 | inactive |
| CN1CC(=O)N/C1=N/C(=O)Nc1cccc(Cl)c1 | inactive |
| Clc1ccc(N2CCN(Cc3c[nH]c4ncccc34)CC2)cc1 | inactive |
| CN1CCc2cc(O)c(O)cc2C(c2ccccc2)C1 (stereo not given) | inactive |
| O=c1[nH]c2cc(Cl)c(Cl)cc2[nH]c1=O | inactive |
| NC(=S)NCCC[C@H](N)C(=O)O | inactive |
| CN(C)c1nc2c(Br)c(Br)c(Br)c(Br)c2[nH]1 | inactive |
| NC(N)=NC(=O)c1nc(Cl)c(N2CCCCCC2)nc1N | inactive |
| C#CCN1C(C)=C(C(=O)OC)C(c2cccc([N+](=O)[O-])c2)C(C(=O)OCC)=C1C (stereo not given) | inactive |
| CC1(C)CCC=[N+]1[O-] | inactive |
| CCCCCC(O)c1cccc(OCc2ccc3ccccc3n2)c1 (stereo not given) | inactive |
| CN(C)CCCO[C@@H]1[C@H]2OC(C)(C)O[C@H]2O[C@@H]1[C@H](O)CO | inactive |
| Cn1ncc(S(=O)(=O)Cc2ccccc2)c(Br)c1=O | inactive |
| CN(C)c1ccc(/C=C2\C(=O)Nc3ccccc32)cc1 | inactive |
| CN(C)C(N)=NCCC[C@H](N)C(=O)O | inactive |
| N.N.N.N.N.N.N.N.N.N.N.N.N.N.O.O.[Ru+4].[Ru+5].[Ru+5] | inactive |
| O=C(/C=C/c1ccc(O)c(O)c1)OCCc1ccccc1 | inactive |
| COC1=C(OC)C(=O)c2ccccc2C1=O | inactive |

Source: PubChem BioAssay (NCATS)
